A selection: hits, their analogues and other compounds. The true share with any hit is near 2.4%.
WRN inhibitor – blocks human WRN helicase; WRN helicase unwinding, fluorescent forked duplex, kinetic; AID 651768; 360,000 compounds, 0.46% hits; Potency, µM (titrated, usually from 114 µM), inactives show at the top dose activity change, negative = inhibition, usual class: inhibitors; Q14191; further: potency means the concentration at half of the fitted maximal effect; on the % scale 0 is the no-effect control and ±100 the full control effect; nearly all actives have a fitted effect of over 55% in size
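Enzyme (20 nM final) and test compound sit together 15 min at room temperature before substrate addition. Substrate is a single-forked duplex oligonucleotide (100 nM) labelled with fluorophore and quencher, with 2 mM ATP; helicase unwinding raises red fluorescence, read kinetically.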
POLK inh – inhibitors of human DNA polymerase kappa; 400,000 compounds, 0.53% hits; Q9UBT6; Potency, µM (doses to about 107 µM), for the others: at the highest dose activity, negative = inhibition, hits mostly inhibitors; purified Pol kappa, fluorescent DNA synthesis assay, 10 min; further: potency means the concentration at half of the fitted maximal effect; on the % scale 0 is the no-effect control and ±100 the full control effect
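10 nM Pol kappa was preincubated with compounds for 15 min at room temperature. Reaction started with 50 nM (final) substrate. Fluorescence read kinetically at 0 and 10 min.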
Pol beta inh-1 – blocks human DNA polymerase beta activity; P06746; Pol beta primer extension/strand displacement, fluorescence kinetic; Potency, µM (doses to about 114 µM), for inactives: at the highest dose activity change, negative = inhibition, actives largely listed as inhibitors; 340,000 compounds, 1.3% hits; AID 485314; further: potency means the concentration at half of the fitted maximal effect; on the % scale 0 is the no-effect control and ±100 the full control effect
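Kinetic readout of DNA synthesis with strand displacement by Pol beta. Compound and 10 nM enzyme sit 15 min at room temperature; 50 nM substrate starts the reaction, read immediately and at 10 min.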
FEN1 inh – blocks human flap endonuclease 1; Recombinant FEN1 flap cleavage, fluorescence, 15 min; P39748; Potency, µM (series often up to 114 µM), for the others: top-dose activity change, negative = inhibition, usual class: inhibitors; 390,000 compounds, 0.35% hits; further: potency means the concentration at half of the fitted maximal effect; on the % scale 0 is the no-effect control and ±100 the full control effect; nearly all actives have a fitted effect of over 65% in size
Target sequence (P39748 whole entry, looked up): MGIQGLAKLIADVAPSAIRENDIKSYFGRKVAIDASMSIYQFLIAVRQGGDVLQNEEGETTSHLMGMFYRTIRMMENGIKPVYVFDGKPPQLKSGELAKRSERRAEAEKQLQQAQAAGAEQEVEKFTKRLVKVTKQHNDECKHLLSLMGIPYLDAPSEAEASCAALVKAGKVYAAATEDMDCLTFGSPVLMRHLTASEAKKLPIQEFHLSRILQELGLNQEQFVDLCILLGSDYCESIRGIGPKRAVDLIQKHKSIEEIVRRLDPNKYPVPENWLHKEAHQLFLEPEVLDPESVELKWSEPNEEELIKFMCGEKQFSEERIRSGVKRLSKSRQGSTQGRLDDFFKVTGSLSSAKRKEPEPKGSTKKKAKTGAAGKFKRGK
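FEN1 at 10 nM, compound pretreatment for 15 min (room temperature), 50 nM final substrate to initiate; endpoint reads at 0 and 15 min; DMSO-only plates used as vehicle background.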
Pol eta inh – DNA polymerase eta (human) inhibition. Q9Y253. recombinant Pol eta, fluorescent DNA replication assay. Potency, µM (series often up to 114 µM), for inactives: top-dose activity change, negative = inhibition, usual class: inhibitors. 390,000 compounds, 1.2% hits. AID 588591; further: potency means the concentration at half of the fitted maximal effect; on the % scale 0 is the no-effect control and ±100 the full control effect
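Pol eta (10 nM) was preincubated with compounds for 15 min at room temperature, after which fluorescent replication substrate (50 nM final) was added to start the reaction. Fluorescence was read kinetically at 0 and 10 min.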
Pol iota inh – DNA polymerase iota (human) inhibition; Potency, µM (series often up to 115 µM), for the others: at the highest dose activity, negative = inhibition, most hits filed as inhibitors; AID 588590; 390,000 compounds, 1% hits; Pol iota fluorescent replication assay, 10 min; further: potency means the concentration at half of the fitted maximal effect
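Pol iota at 10 nM preincubated 15 min with compounds at room temperature; reaction started with fluorescent substrate, 50 nM final. Fluorescence read kinetically at 0 and 10 min; buffer-only wells as negative control.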
Pol beta inh-2 – Inhibitors of human DNA polymerase beta, hit validation | shares compounds with Pol beta inh-1 | Pol beta primer extension/strand displacement, fluorescence kinetic | Potency, µM, hits mostly inhibitors | 250 compounds, 87% hits; calls by dose curve; further: potency means the concentration at half of the fitted maximal effect
Klenow counter – inhibits Klenow fragment polymerase in counter-screen. Klenow exo- polymerase counter-screen, fluorescent DNA substrate. activity change, negative = inhibition, % at 57.1 µM. shares compounds with Pol beta inh-1. 250 tested, under 10 active
HIV RT counter – counter-screen for DNA polymerase beta inhibitors: HIV-1 RT inhibition; shares compounds with Pol beta inh-1; HIV-1 RT polymerase activity, counter-screen; activity % (negative = inhibition, positive = activation), % at 57.1 µM; 250 tested, under 10 active; AID 540301
POLB inh gel – validation of human DNA polymerase beta inhibitors; shares compounds with Pol beta inh-1; radiolabeled primer extension gel assay, phosphorimager; inhibition, % at 10 µM; 110 compounds, 91% hits; AID 540325;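 active means inhibition at 10 µM of 30% or more; inconclusive means no clear call, values can overlap the other calls; inactive means inhibition at 10 µM under 30%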
Numbers without * were called inactive; ? = inconclusive; / = no result given; [ ] = another dose, or the depositor's remark. Unless noted, the call rests on the fitted dose curve; in most records, active means well fitted curve in the direction sought with a large enough effect; inconclusive means small, poorly fitted or top-dose-only effect, or another doubt; inactive means no such curve, though single readings can be large; an effect the other way counts as inactive or inconclusive.

SMILES	WRN inhibitor	POLK inh	Pol beta inh-1	FEN1 inh	Pol eta inh	Pol iota inh	Pol beta inh-2	Klenow counter	HIV RT counter	others
O=c1c(Cl)c(N2CCCCC2)cnn1-c1nc2ccccc2[nH]1	-2.2%	-9.3%	-5.0%	2.3%	-0.4%	12.3%	/	/	/
O=C1Nc2ccccc2C1=NN1CCCCCC1	-28.2%	-7.4%	/	0.6%	-2.0%	109.7%	/	/	/
O=C(COC(=O)c1ccccc1Oc1ccccc1)NCc1ccco1	?	79.4µM*	20µM*	?	14.1µM*	?	35.5*	-4.2	?
C[C@@H]1CC[C@]2(C(=O)O[C@@H]3O[C@H](CO)[C@@H](O)[C@H](O)[C@H]3O)CC[C@]3(C)C(=CCC4[C@@]5(C)CC[C@H](O[C@@H]6OC[C@H](O)[C@H](O[C@@H]7O[C@H](CO)[C@@H](O)[C@H](O)[C@H]7O)[C@H]6O)C(C)(C)C5CC[C@]43C)C2[C@]1(C)O (some centres undefined)	-1.9%[11.6 µM]	-17.2%	/	-13.4%	-19.3%	?	/	/	/
CN(C(=O)c1cccc(NC(=O)Cc2cccc(NC(=O)C3CCN(C(=O)C4CCC4)CC3)c2)c1)C1CC1	-1.6%	-5.0%	/	1.0%	-8.2%	8.2%	/	/	/
Cc1cc(-c2nc3c4c5c(sc4[nH]c(=O)n3n2)CCC5)c(C)o1	?	?	3.55µM*	?	12.6µM*	12.6µM*	31.6*	-16.5	27.4	POLB inh gel=22.6
O=C(CSc1nc2c(cnn2-c2ccccc2)c(=O)[nH]1)c1ccc(Cl)cc1	-8.1%	3.9%	5.01µM*	?	?	?	7.08*	-20.8	0.3
COc1ccccc1-c1nnc2n1N=C(c1ccc(O)c(O)c1)CS2	22.4µM*	25.1µM*	3.98µM*	-6.3%	8.91µM*	12.6µM*	25.1*	-21.7	-14.5	POLB inh gel=36.9*
COc1ccccc1N1CCN(C(=O)c2cc3c(s2)CCC3)CC1	-25.3%	-27.4%	7.94µM*	11.0%	?	-29.5%	?	11.5	9.7	POLB inh gel=74.4*
CCn1cc(C(=O)NCc2ccco2)c(=O)c2cc(F)c(N3CCN(C(=O)c4ccco4)CC3)cc21	?	?	14.1µM*	-10.5%	?	?	?	-36.0	33.4
CC1N(C)c2cc(NC(=O)c3ccco3)ccc2C1(C)C (centres undefined)	50.1µM*	?	20µM*	?	?	?	?	-36.4	-8.4
COC(=O)c1noc(-c2ccc(C)cc2)n1	14.2%	1.1%	4.0%	0.4%	5.9%	23.8%	/	/	/
COc1cc(SC)ccc1C(=O)Nc1c(C)cccc1C	-2.0%	-2.1%	-2.8%	3.7%	-19.9%	138.1%	/	/	/
CCn1cc(C(=O)O)c(=O)c2cc(F)c(N3CCN(S(=O)(=O)c4ccc5c(c4)OCCO5)CC3)cc21	1.1%	10.1%	0.8%	6.0%	34.1%	2.1%	/	/	/
N#Cc1c(=O)c2nc(NCCCO)ncc2n2c(=O)c3ccccc3[nH]c12	?	-29.7%	11.2µM*	?	39.8µM*	22.4µM*	?	-37.8	-1.0	POLB inh gel=40.0*
CCOc1ccc(Nc2cc(=O)[nH]c(=O)[nH]2)cc1	4.4%	9.4%	24.1%	4.1%	-17.4%	14.1%	/	/	/
COc1cc(/C=N/NC(=O)c2ccc3c(c2)OCCO3)cc(Br)c1O	-13.2%	3.5%	6.5%	-17.7%	-17.5%	-1.3%	/	/	/
CCC(=O)Oc1ccc2c(c1)O/C(=C\c1ccco1)C2=O	-24.0%	?	?	-26.0%	?	?	/	/	/
O=[N+]([O-])c1cc(CN2CCOCC2)c2cccnc2c1O	-22.8%	?	2.51µM*	28.2µM*	8.91µM*	?	4.47*	11.0	19.6

Source: PubChem (National Center for Advancing Translational Sciences (NCATS))
